These results are taken from paper PMC5540273 (PLoS ONE, 2017).

Among the test systems are FYN; GAK; GRK1; GRK4; GRK7; GSK3A; GSK3B.
Holding throughout (details): concentration: 1 μM,replicates: in singlicate; n = 1
Another assay deals with T1, GCN2(Kin.Dom.2,S808G).
T1 construct: gene EIF2AK4

A further assay concerns T2, GRK2.
T2 construct: gene ADRBK1

Another assay relates to T3, GRK3.
T3 construct: gene ADRBK2
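Also: KINOMEscan kinase panel screen.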

With `Cn1ccc2ncnc(Oc3ccc(NC(=O)Nc4cnn(C(C)(C)C)c4)c(Cl)c3)c21`, the “%Inh” value with FYN turned out to be 0%; in the assay with GAK, 0%; with GCN2(Kin.Dom.2,S808G), 23%; in the assay on GRK1, 18%; in the assay on GRK2, 2%; in the assay on GRK3 it was 6%. Moreover, the “%Inh” value came to 3% in the assay with GRK4, 0% with GRK7, 14% with GSK3A and 0% in the assay with GSK3B.
With `COc1cc2ncn(-c3cc(OCC4CCCCC4)c(C(N)=O)s3)c2cc1OC` [GSK204559], the “%Inh” value with FYN is given as 29%; in the assay on GAK, 79%; in the assay on GCN2(Kin.Dom.2,S808G), 6%; with GRK1, 23%; in the assay on GRK2, 7%; in the assay with GRK3, 40%. Moreover, the “%Inh” value is 27% with GRK4, 98% in the assay on GRK7, 0% in the assay with GSK3A and 0% with GSK3B.
Turning to `COC(=O)c1cccc(NC(=O)NC2CCN(c3ccnc(NCc4ccc(F)cc4)n3)CC2)c1` [GSK1379860], the “%Inh” value with FYN stood at 10%; in the assay on GAK, 0%; with GCN2(Kin.Dom.2,S808G), 0%; in the assay with GRK1, 0%; in the assay with GRK2, 0%; with GRK3, 38%. Besides, the “%Inh” value in the assay on GRK4 came out at 0%; in the assay on GRK7, 0%; in the assay on GSK3A, 6%; with GSK3B, 8%.
For the molecule `c1ccc(Oc2ccc(Nc3ccnc4ccc(-c5ccccn5)cc34)cc2)cc1` [GW407034], the “%Inh” value is given as 62% in the assay with FYN; 17% in the assay with GAK; 1% with GCN2(Kin.Dom.2,S808G); 0% in the assay on GRK1; 0% in the assay with GRK2; 46% in the assay with GRK3. The “%Inh” value is recorded as 16% in the assay with GRK4, 0% in the assay with GRK7, 7% with GSK3A and 9% in the assay on GSK3B.
As to `COC(=O)c1cccc(NC(=O)NC2CCN(c3ccnc(Nc4cc(OC)c(OC)c(OC)c4)n3)C2)c1` (centres unmarked) [GSK1379767], the “%Inh” value in the assay with FYN was determined as 9%; with GAK it was 27%; with GCN2(Kin.Dom.2,S808G) it was 0%; in the assay with GRK1 it was 13%; in the assay on GRK2, 0%; in the assay on GRK3, 49%. For the same molecule, the “%Inh” value came to 0% in the assay on GRK4, 0% in the assay with GRK7, 2% with GSK3A and 0% in the assay with GSK3B.
`CCOC(=O)N1CCC(n2cnc(-c3ccc(F)cc3)c2-c2ccnc(N)n2)CC1` [SB-219952]: the “%Inh” value was 0% in the assay with FYN; 59% in the assay on GAK; 44% in the assay with GCN2(Kin.Dom.2,S808G); 0% in the assay on GRK1; 8% with GRK2; 0% in the assay on GRK3. Moreover, the “%Inh” value in the assay on GRK4 worked out at 32%; with GRK7 it was 20%; in the assay on GSK3A, 0%; in the assay on GSK3B it was 37%.
As to `Cn1cc(-c2cccc3c(N)c(C(N)=O)nnc23)cn1`, the “%Inh” value in the assay on FYN stood at 1%; in the assay with GAK it was 36%; with GCN2(Kin.Dom.2,S808G), 16%; with GRK1, 23%; in the assay on GRK2, 7%; with GRK3 it was 0%. Besides, the “%Inh” value was 40% in the assay with GRK4, 36% in the assay on GRK7, 7% in the assay with GSK3A and 20% in the assay with GSK3B.
Turning to `OCCn1cc(-c2cnc3nnn(Cc4ccc5ncccc5c4)c3n2)cn1`, the “%Inh” value with FYN was 0%; in the assay on GAK, 6%; in the assay on GCN2(Kin.Dom.2,S808G), 0%; in the assay with GRK1 it was 3%; in the assay on GRK2, 0%; in the assay with GRK3 it was 1%. Also, the “%Inh” value in the assay with GRK4, in the assay with GRK7, with GSK3A and in the assay on GSK3B was 0% throughout.
As to `CC(=O)c1c(-c2ccncc2)[nH]c(-c2ccncc2)c1C` [GW493036], the “%Inh” value came out at 37% with FYN; 27% with GAK; 0% with GCN2(Kin.Dom.2,S808G); 0% in the assay on GRK1; 0% in the assay on GRK2; 66% in the assay with GRK3. For the same molecule, the “%Inh” value with GRK4 is 0%; in the assay on GRK7, 0%; in the assay with GSK3A it was 81%; in the assay on GSK3B, 58%.
On to `CCNCC(Cc1ccccc1)NC(=O)c1cc(Br)c(-c2ccnc3[nH]ccc23)s1.Cl.Cl` (centres unmarked) [GSK1383280], for which the “%Inh” value amounted to 0% in the assay with FYN; 51% in the assay on GAK; 43% in the assay with GCN2(Kin.Dom.2,S808G); 89% with GRK1; 61% in the assay on GRK2; 83% with GRK3. Moreover, the “%Inh” value in the assay with GRK4 came to 0%; with GRK7, 91.9%; in the assay with GSK3A, 0%; in the assay with GSK3B, 14%.
Consider `CS(=O)c1ccc(-c2coc3ccc(-c4n[nH]c(=O)o4)cc23)cc1` (centres unmarked), for which the “%Inh” value is recorded as 0% with FYN; 0% with GAK; 21% with GCN2(Kin.Dom.2,S808G); 6% in the assay with GRK1; 0% with GRK2; 30% with GRK3. Besides, the “%Inh” value is given as 19% with GRK4, 15% with GRK7, 93.3% in the assay on GSK3A and 15% with GSK3B.
As for `Cc1cccc2c(-c3ccncc3)c(-c3ccc(F)cc3)nn12.Cl` [GW461487], the “%Inh” value is on record as 4% in the assay with FYN; 67% with GAK; 1% in the assay with GCN2(Kin.Dom.2,S808G); 0% in the assay on GRK1; 0% in the assay with GRK2; 21% in the assay on GRK3. For the same molecule, the “%Inh” value in the assay on GRK4 is on record as 100%; with GRK7, 0%; in the assay on GSK3A, 12%; in the assay with GSK3B, 10%.
As for `CC(C(=O)NC1CCN(c2ccnc(Nc3ccc(F)cc3)n2)C1)c1ccc(Cl)cc1` (centres unmarked) [GSK1379713], the “%Inh” value is reported as 14% with FYN; 0% in the assay on GAK; 0% in the assay with GCN2(Kin.Dom.2,S808G); 0% in the assay with GRK1; 0% in the assay on GRK2; 0% in the assay on GRK3. Besides, the “%Inh” value was 12% with GRK4, 0% in the assay on GRK7, 0% in the assay on GSK3A and 0% in the assay with GSK3B.
Regarding `Cl.Cl.NC[C@H](CC1CCCCC1)NC(=O)c1ccc(-c2ccnc3[nH]ccc23)s1` [GSK1581428], the “%Inh” value in the assay with FYN is 17%; with GAK, 87%; in the assay on GCN2(Kin.Dom.2,S808G), 0%; with GRK1, 93.6%; in the assay with GRK2 it was 55%; in the assay with GRK3, 77%. Further, the “%Inh” value in the assay with GRK4 came out at 91.9%; in the assay on GRK7 it was 96.2%; in the assay on GSK3A it was 0%; in the assay on GSK3B, 9%.
For the molecule `CC(=O)Nc1nc2cnc(Nc3cc(NC(=O)c4cccc(CC(C)(C)C#N)c4)ccc3C)nc2s1`, the “%Inh” value is listed as 0% in the assay with FYN; 9% in the assay on GAK; 0% with GCN2(Kin.Dom.2,S808G); 0% in the assay with GRK1; 15% with GRK2; 0% in the assay on GRK3. The “%Inh” value in the assay with GRK4 is given as 0%; in the assay on GRK7, 44%; in the assay with GSK3A, 0%; in the assay with GSK3B, 2%.
On to `N#Cc1cccc(C(=O)NC2CCN(c3ccnc(Nc4ccc(F)cc4)n3)C2)c1` (centres unmarked) [GSK1379708], for which the “%Inh” value came to 30% in the assay with FYN; 0% with GAK; 9% in the assay with GCN2(Kin.Dom.2,S808G); 0% in the assay on GRK1; 0% in the assay on GRK2; 0% with GRK3. The “%Inh” value in the assay on GRK4 turned out to be 2%; in the assay on GRK7, 0%; with GSK3A, 0%; in the assay on GSK3B, 0%.
Regarding `O=C(NOCC1CC1)c1cc(Br)c(F)c(F)c1Nc1ccc(I)cc1Cl`, the “%Inh” value in the assay with FYN is recorded as 0%; in the assay with GAK, 0%; in the assay on GCN2(Kin.Dom.2,S808G) it was 10%; in the assay with GRK1 it was 30%; in the assay with GRK2, 0%; with GRK3, 0%. Besides, the “%Inh” value is reported as 0% with GRK4, 0% in the assay on GRK7, 33% in the assay with GSK3A and 0% with GSK3B.
